Measurements from the supplement of paper PMC11732987, “Enantioselective OTUD7B fragment discovery through chemoproteomics screening and high-throughput optimisation” (Communications Chemistry, 2025).

Experiments:
Test in all cases: log2 ratio of Biotin-Ahx-Ub-VS probe labelling (fragment/DMSO); higher = less target engagement (more negative = stronger competition), active = hit call of the paper (q ≤ 0.05, log2 ratio ≤ -1)
Conditions in all cases: compound concentration: 200 uM; treatment time: 3 h
ALG13 = biological target: T1, ALG13 (UniProt Q9NP73)
T1 sequence (whole entry): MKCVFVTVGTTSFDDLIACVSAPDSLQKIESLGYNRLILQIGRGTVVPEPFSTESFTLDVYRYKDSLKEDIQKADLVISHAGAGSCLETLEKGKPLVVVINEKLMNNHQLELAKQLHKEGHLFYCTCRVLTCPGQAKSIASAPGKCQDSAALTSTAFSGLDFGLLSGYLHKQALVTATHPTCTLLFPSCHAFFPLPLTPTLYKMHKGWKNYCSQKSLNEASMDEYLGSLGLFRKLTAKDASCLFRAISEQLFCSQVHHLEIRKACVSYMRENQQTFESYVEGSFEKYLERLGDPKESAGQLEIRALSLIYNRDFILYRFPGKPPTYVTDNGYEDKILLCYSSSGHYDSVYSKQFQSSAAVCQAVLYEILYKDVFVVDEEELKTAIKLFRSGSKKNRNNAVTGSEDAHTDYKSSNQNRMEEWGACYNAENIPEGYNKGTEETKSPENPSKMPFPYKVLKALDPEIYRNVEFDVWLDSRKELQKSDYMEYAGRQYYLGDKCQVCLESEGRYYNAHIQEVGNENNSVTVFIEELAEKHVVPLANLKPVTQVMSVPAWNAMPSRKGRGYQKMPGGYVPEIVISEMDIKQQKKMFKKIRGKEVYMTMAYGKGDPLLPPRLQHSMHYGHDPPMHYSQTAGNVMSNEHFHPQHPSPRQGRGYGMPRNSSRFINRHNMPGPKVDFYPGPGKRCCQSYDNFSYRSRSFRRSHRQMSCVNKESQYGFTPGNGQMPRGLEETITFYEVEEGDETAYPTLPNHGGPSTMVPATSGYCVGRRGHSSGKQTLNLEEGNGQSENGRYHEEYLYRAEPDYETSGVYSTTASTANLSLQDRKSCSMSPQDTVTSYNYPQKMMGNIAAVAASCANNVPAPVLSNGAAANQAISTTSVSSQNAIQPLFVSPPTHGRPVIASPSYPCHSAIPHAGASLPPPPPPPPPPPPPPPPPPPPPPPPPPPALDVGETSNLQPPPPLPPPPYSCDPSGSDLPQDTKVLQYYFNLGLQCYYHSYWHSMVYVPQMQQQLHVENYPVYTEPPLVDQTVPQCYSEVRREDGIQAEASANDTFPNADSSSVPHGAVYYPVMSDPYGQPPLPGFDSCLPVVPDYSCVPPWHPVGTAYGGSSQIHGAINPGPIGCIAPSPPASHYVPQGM
How it was run: (§1)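 Fragment (200 µM) or vehicle was incubated for 3 h with triplicate HEK293T lysate samples of 495 µg, which were then treated with Biotin-Ahx-Ub-VS at 0.5 µM final for 1 h. Labelled DUBs were enriched on NeutrAvidin, digested with LysC and trypsin, and analysed by diaPASEF LC-MS/MS. Values are average log2 fragment/vehicle ratios from an unpaired t-test on global-median-normalised Spectronaut label-free quantities, using proteins with ≥2 unique peptides.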

ATXN3 = ATXN3 (UniProt P54252)
How it was run: as §1

BAP1 = biological target: T2, BAP1 (UniProt Q92560)
T2 sequence (whole entry): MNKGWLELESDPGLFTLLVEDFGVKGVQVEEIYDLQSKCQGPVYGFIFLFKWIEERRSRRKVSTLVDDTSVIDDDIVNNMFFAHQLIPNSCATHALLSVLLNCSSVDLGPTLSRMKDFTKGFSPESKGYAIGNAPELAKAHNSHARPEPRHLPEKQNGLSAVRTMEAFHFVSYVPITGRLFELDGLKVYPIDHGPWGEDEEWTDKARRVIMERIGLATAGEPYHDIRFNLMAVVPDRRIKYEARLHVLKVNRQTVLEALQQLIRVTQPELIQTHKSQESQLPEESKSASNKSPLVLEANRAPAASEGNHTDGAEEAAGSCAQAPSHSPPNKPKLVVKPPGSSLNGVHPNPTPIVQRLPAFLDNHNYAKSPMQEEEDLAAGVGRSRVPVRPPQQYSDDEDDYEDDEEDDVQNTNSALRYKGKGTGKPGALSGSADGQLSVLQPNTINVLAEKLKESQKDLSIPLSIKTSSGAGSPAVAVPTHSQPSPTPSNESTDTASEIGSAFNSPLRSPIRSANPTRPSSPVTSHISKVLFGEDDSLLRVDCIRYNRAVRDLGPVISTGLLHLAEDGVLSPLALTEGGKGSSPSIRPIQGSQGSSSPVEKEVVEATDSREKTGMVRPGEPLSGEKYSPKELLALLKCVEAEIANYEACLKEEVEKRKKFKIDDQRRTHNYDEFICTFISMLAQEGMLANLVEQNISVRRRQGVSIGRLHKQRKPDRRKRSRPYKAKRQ
How it was run: as §1

EIF3F = EIF3F (UniProt O00303)
How it was run: as §1

EIF3H = EIF3H (UniProt O15372)
How it was run: as §1

FAM105A = biological target: T3, FAM105A (UniProt Q9NUU6)
T3 sequence (whole entry): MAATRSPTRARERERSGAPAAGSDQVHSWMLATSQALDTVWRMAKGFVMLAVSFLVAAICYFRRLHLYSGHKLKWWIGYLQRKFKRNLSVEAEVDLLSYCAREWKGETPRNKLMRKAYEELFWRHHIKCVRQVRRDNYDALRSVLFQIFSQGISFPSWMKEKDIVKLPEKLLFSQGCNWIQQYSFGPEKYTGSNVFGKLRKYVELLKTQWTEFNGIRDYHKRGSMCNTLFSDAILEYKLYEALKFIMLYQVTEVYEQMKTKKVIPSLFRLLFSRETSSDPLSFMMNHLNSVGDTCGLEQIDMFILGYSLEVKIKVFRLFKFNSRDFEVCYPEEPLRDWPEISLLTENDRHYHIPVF
How it was run: as §1

OTUB1 = OTUB1 (UniProt Q96FW1)
How it was run: as §1

OTUD4 = biological target: T4, OTUD4 (UniProt Q01804)
T4 sequence (whole entry): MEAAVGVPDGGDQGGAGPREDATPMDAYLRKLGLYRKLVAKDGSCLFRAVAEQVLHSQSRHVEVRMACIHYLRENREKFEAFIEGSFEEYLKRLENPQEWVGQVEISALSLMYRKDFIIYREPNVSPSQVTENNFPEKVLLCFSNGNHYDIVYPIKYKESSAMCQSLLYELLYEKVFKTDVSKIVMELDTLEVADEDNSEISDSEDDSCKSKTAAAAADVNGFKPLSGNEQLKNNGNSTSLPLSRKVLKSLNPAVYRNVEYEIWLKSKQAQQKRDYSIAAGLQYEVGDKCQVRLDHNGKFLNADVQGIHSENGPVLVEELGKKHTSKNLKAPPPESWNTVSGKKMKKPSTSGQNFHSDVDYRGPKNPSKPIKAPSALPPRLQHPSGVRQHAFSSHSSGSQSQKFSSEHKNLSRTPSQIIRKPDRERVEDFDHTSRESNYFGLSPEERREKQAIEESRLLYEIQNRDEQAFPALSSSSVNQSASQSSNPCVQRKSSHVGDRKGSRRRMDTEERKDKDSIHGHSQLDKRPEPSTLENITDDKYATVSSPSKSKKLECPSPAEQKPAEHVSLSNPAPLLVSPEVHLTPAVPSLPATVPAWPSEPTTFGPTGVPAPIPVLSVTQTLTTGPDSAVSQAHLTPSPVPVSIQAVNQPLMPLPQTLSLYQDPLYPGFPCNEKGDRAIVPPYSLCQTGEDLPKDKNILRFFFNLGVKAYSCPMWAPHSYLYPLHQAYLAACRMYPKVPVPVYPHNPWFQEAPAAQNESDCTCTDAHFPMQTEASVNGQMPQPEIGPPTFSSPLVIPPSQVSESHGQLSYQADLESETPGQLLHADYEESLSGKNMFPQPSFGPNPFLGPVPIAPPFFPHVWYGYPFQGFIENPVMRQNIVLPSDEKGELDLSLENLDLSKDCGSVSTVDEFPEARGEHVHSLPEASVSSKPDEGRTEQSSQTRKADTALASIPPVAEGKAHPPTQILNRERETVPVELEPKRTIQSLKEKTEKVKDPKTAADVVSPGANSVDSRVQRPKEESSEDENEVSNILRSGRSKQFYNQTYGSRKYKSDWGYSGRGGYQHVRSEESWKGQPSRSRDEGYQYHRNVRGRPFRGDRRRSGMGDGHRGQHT
How it was run: as §1

OTUD5 = biological target: T5, OTUD5 (UniProt Q96G74)
T5 sequence (whole entry): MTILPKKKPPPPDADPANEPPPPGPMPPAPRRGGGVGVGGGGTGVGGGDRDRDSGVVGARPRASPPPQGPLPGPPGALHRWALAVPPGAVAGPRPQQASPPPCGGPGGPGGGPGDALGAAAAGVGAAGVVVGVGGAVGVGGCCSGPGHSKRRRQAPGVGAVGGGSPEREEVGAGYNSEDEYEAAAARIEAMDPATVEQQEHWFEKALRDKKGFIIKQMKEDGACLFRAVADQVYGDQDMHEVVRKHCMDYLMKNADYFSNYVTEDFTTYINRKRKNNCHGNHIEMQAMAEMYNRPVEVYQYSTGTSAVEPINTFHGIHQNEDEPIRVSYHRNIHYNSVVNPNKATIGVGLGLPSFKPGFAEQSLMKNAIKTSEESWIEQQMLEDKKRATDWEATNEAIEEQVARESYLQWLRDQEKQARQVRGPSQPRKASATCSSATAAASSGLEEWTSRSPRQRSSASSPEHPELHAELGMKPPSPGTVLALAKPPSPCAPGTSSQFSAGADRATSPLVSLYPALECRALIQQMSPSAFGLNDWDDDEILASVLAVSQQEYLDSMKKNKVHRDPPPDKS
How it was run: as §1

Measured: log2 ratio of Biotin-Ahx-Ub-VS probe labelling

Chain of EIF3H (O15372 whole entry): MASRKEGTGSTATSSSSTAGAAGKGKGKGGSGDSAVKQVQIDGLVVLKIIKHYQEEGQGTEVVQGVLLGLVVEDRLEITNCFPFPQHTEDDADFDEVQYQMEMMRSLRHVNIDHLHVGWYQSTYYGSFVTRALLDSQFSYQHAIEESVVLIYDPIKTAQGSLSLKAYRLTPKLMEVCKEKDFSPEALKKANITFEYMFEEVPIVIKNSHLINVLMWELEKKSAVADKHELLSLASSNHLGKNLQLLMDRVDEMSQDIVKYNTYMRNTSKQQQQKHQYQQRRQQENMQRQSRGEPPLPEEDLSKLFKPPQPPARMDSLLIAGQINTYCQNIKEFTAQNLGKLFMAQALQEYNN
Chain of OTUB1 (Q96FW1 whole entry): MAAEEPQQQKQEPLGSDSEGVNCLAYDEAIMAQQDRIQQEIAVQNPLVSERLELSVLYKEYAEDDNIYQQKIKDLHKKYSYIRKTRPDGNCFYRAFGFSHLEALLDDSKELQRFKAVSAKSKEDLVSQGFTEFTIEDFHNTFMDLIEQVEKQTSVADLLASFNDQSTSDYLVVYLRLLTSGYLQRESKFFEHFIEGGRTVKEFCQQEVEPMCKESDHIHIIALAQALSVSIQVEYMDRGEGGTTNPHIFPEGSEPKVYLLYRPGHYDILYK
Chain of EIF3F (O00303 whole entry): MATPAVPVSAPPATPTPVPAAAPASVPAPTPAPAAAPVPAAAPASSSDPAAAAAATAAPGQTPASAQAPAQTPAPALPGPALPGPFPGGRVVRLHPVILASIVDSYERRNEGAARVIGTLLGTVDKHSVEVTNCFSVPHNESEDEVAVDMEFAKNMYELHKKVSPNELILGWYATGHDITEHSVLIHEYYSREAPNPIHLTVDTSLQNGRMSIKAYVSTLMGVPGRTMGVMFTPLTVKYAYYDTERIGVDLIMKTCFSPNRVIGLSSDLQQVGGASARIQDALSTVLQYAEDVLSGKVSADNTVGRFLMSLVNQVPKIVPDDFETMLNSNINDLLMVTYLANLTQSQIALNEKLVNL
Chain of ATXN3 (P54252 whole entry): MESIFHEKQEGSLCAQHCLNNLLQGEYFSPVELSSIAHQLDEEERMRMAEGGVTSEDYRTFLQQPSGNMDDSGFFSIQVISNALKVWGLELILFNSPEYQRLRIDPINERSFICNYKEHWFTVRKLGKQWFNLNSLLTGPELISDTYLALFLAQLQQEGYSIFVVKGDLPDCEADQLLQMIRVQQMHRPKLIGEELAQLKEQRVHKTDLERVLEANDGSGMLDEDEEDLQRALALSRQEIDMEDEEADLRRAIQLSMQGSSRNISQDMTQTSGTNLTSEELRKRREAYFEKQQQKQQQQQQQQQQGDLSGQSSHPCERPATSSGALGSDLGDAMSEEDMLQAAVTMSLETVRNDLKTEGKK

O=C(CCl)N[C@H]1CC[C@@H](CO)CC1
active: BAP1 -1.34
inactive: ALG13 0.27 | ATXN3 -0.868 | EIF3F -0.486 | EIF3H 0.0529 | FAM105A -0.00946 | OTUB1 -0.626 | OTUD4 -0.852 | OTUD5 -0.686
